# Sm TGR inh = qHTS Assay for the Inhibitors of Schistosoma Mansoni Peroxiredoxins | Schistosoma mansoni thioredoxin glutathione reductase (TGR), Q962Y6 | purified TGR, DTNB reduction, TNB absorbance 405 nm | Potency, µM (titrated, usually from 114 µM), without a hit: at the highest dose activity change, negative = inhibition, actives largely listed as inhibitors | actives 3% (n = 360,000) | AID 485364, 2010; also: nearly all actives have a fitted effect of over 60% in size
#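 TGR 20 nM + NADPH 100 uM (dispensed conc.), cpd preinc 15 min RT; start with NADPH (500 uM addition) then DTNB (15 mM addition). Kinetic TNB absorbance, 405 nm filter. Four-parameter Hill fit across titration.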
# AmpC inh detg = qHTS Inhibitors of AmpC Beta-Lactamase (assay with detergent); P00811; AmpC hydrolysis of nitrocefin, absorbance 480 nm, 0.01% Triton; Potency, µM (doses to about 114 µM), inactives show top-dose activity change, negative = inhibition, usual class: inhibitors; actives 0.041% (n = 370,000);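 also: 0% = no-compound wells and -100% = no-enzyme wells; nearly all actives have a fitted effect of over 25% in size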
# Target sequence (P00811 whole entry, looked up): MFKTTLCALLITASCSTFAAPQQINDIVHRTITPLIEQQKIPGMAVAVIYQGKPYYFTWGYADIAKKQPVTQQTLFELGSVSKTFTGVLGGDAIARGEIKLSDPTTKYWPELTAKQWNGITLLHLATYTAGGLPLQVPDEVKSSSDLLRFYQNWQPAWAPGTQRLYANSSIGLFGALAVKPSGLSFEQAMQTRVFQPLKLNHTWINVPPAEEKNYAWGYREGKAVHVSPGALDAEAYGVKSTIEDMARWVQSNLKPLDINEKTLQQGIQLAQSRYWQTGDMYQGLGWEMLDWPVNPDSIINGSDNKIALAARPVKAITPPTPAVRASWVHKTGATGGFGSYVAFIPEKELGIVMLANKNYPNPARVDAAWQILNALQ
#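 20 mM phosphate pH 7.0 + 0.01% (detergent screen) or 0.0001% Triton X-100; 5.3 nM AmpC reagent; cpd preinc 15 min RT; nitrocefin (800 uM stock) to start; A480 q20 s × 4 min; Activity was normalised to no-enzyme and no-compound control wells.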
# AmpC inh no detg = qHTS Inhibitors of AmpC Beta-Lactamase (assay without detergent); Potency, µM (doses to about 57.1 µM), without a hit: top-dose activity change, negative = inhibition, usual class: inhibitors; AmpC nitrocefin hydrolysis, absorbance 480 nm, 0.0001% Triton; P00811; actives 0.52% (n = 330,000);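 also: plate controls were no compound for no effect and no enzyme for full effect; nearly all actives have a fitted effect of over 20% in size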
#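 20 mM phosphate pH 7.0 + 0.01% (detergent screen) or 0.0001% Triton X-100; 5.3 nM AmpC reagent; cpd preinc 15 min RT; nitrocefin (800 uM stock) to start; A480 q20 s × 4 min; Activity was normalised to no-enzyme and no-compound control wells.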
# AMA1 RON2 block = qHTS for Inhibitors of AMA1-RON; Towards Development of Antimalarial Drug Lead: Primary Screen. Plasmodium falciparum AMA1 (3D7) - RON2 peptide interaction. AlphaScreen AMA1-biotinylated RON2 peptide binding. actives 0.2% (n = 360,000). AID 720542, 2013. Potency, µM (doses to about 58.2 µM), for inactives: top-dose activity change, negative = inhibition, hits mostly inhibitors;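 also: 0% = vehicle wells and -100% = peptide control; nearly all actives have a fitted effect of over 45% in size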
#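 AMA1 (3D7) with his tag at 25 nM final met compounds first, then biotinylated RON2 peptide at 25 nM; detection used donor plus acceptor beads, 10 µg/mL apiece, read by AlphaScreen after 30 min at room temperature.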
# FMDV antiviral = High Throughput Screening for Foot and Mouth Disease Virus Antivirals; AID 1159524, 2015; actives 1.2% (n = 410,000); FMDV antiviral cell-based qHTS; Potency, µM (titrated, usually from 57.9 µM), for the others: at the highest dose activity change, negative = inhibition, hits mostly inhibitors; calls by dose curve; tested in HEK293T cells; also: read-out not given here; nearly all actives have a fitted effect of over 45% in size
# Active calls of the source: *; ? = inconclusive; . = no result given; [ ] = another dose, or the depositor's remark. An excerpt weighted towards active compounds, which were near 4.1% of everything screened. Unless noted, calls follow the shape of the dose curve; as a rule, active = well fitted curve in the direction sought with a large enough effect; inconclusive = small, poorly fitted or top-dose-only effect, or another doubt; inactive = no such curve, though single readings can be large; an effect the other way counts as inactive or inconclusive. Unless noted, % is scaled to controls: 0 for no effect and ±100 for the full control effect; potency is read from the fitted curve at half-maximal effect.
SMILES,Sm TGR inh,AmpC inh detg,AmpC inh no detg,AMA1 RON2 block,FMDV antiviral
O=C(CN1C(=O)c2cccnc2Oc2ccc(Cl)cc21)N1CCCCCC1,9%,4%,18%,-2%,-12%
Oc1cccc(C(Nc2ccccn2)c2ccc3cccnc3c2O)c1Cl (stereo not given),3.2µM*,21%,.,.,-24%
Cc1ccccc1Cn1nnc2c(=O)[nH]c(C3CCCN(C(=O)c4ccc(F)cc4)C3)nc21 (stereo not given),-2%,15%,.,.,-19%
O=C(O)COc1ccc(/C=N/n2c(COc3ccccc3)nc3ccccc3c2=O)cc1,-8%,-1%,-29%,-24%,-4%
O=C(NCc1cccc(Cl)c1)c1cc(COc2ccc3ncccc3c2)on1,7%,5%,-9%,-18%,16µM*
O=C(NC1CCCCC1)c1cc(Nc2cccc(C(F)(F)F)c2)nc2ccccc12,11%,-4%,.,.,3%
CC(Nc1ccc(N2CCOCC2)cc1)C(=O)N1c2ccccc2CC1C (stereo not given),79µM*,-6%,20%,-8%,-1%
O=S(=O)(c1ccccc1)c1nc(-c2ccc(F)cc2)oc1N1CCCCCC1,-2%,27%,.,.,0%
CC1(C)C(=O)C=C[C@]2(C)C1CC(=O)[C@]1(C)C2CC[C@@]2(C)C(c3ccoc3)OC(=O)C3O[C@@]321 (stereo not given in full),.,.,.,.,18µM*
CS/C(=C\[N+](=O)[O-])Nc1ccc(OC(F)(F)F)cc1,0.28µM*,4%,-19%,-1%,-23%
Nc1nc(-c2ccccc2)c(N=Nc2ccccc2Cl)s1,-12%,?,-34%,14µM*,-11%
COc1ccc(OC)c(NC(=O)CSc2ccc(-c3ccco3)nn2)c1,3.5µM*,3%,-27%,-21%,-22%
Cc1ccccc1NC(=O)CCn1cnc2onc(-c3ccc(F)cc3)c2c1=O,0%,-2%,.,.,-11%
Cc1cnc(C)c(-c2cccc3c2OC(CNC(=O)C[C@@H]2C[C@@H](C)NC(=S)N2)C3)n1 (stereo not given in full),.,.,.,.,-5%
N=C(N)SCc1cn(-c2ccccc2)nc1-c1ccc(Br)cc1,63%,0%,-32%,-11%,20µM*
Cc1c(NC(=O)c2ccco2)cccc1-c1nc2cccnc2s1,20µM*,-15%,7%,-2%,-21%
COC1=C(Br)C(=O)c2ncccc2C1=O,.,.,.,-23%,35µM*
Cc1cccc(NC2=C(Cl)C(=O)OC2OC(C)C)c1 (stereo not given),-1%,6%,-17%,9%,8%
O=C1NC(=O)N(c2ccccc2F)C(=O)/C1=C/c1cn(CC(=O)N2CCOCC2)c2ccccc12,-32%,-5%,83%,8%,22µM*
O=C1NC(=O)N(Cc2ccccc2)C(=O)/C1=C\c1ccco1,-48%,-15%,-26%[11.4 µM],?,?
O=C(CSc1ccc(-c2ccco2)nn1)c1ccccc1,8.9µM*,0%,-38%,36%,35%
CCS(=O)(=O)N1CCc2cc(C(=O)Nc3cc(OC)c(Cl)cc3OC)ccc21,-5%,15%,.,.,0%
COc1cc(C2CC(=O)Oc3c(C(CCN4CCN(c5ccccc5)CC4)c4ccc(N(C)C)cc4)c(OC)cc(OC)c32)cc(OC)c1OC (stereo not given),7%,0%,208%,14µM*,0%
O=C(c1ccc(F)cc1)N1CCN(CCc2ccncc2)CC1,40µM*,26%,.,.,-13%
O=C1C(Cl)=C(NC(=O)c2ccccc2)C(=O)C(Cl)=C1NC(=O)c1ccccc1,?,?,-53%,-9%,28µM*
SMILES,Sm TGR inh,AmpC inh detg,AmpC inh no detg,AMA1 RON2 block,FMDV antiviral
S=c1[nH]nc(-c2cc(-c3ccccc3)n[nH]2)n1/N=C/C=C/c1ccco1,11µM*,4%,-59%,78%,22%
O=C1CC(N2CCN(c3ccccc3Cl)CC2)C(=O)N1c1ccccc1 (stereo not given),45µM*,-5%,69%,9%,-13%
COC(=O)c1ccc(N2C(=O)CC(N3CCC(O)(c4ccc(Br)cc4)CC3)C2=O)cc1 (stereo not given),45µM*,1%,53%,10%,?
CCc1ccccc1NC(=O)[C@H](Cc1ccccc1)N1Cc2ccccc2C1=O,-1%,-15%,.,.,-13%
O=C(O)CCn1cc(/C=C/C(=O)c2ccc(Cl)cc2)c(-c2ccc(Br)cc2)n1,?,-16%,71%,-2%,16µM*
COc1ccc(NC(=O)c2cc([N+](=O)[O-])ccc2O)cc1,0%,1%,-28%,1%,6.3µM*
Nc1nc(SCC(=O)Nc2ccccc2)nc2nc3c(cc12)CCCC3,-1%,-4%,16µM*,0%,33%
COc1nc(C)cc(C)c1S(=O)(=O)c1ccccc1,15%,7%,2%,15%,-7%
CCOc1ccc(C(c2c(O)cc(C)n(CCOC)c2=O)N2CCN(c3ccc(F)cc3)CC2)cc1 (stereo not given),5.6µM*,-2%,.,.,0%
Cc1ccc(/C=C/C(=O)N2CCN(c3ccc(F)cc3)CC2)o1,50µM*,-7%,-7%,0%,?
Cc1cc(C)cc(NC(=O)c2cc(CN3CCCC3)on2)c1,-1%,-2%,.,.,42%
COc1cccc(C(=O)C(CCC#N)c2ccccc2)c1 (stereo not given),.,.,.,0%,?
Cc1cc(C)cc(N2C(=O)NC(=O)/C(=C\C=C\c3ccco3)C2=O)c1,?,-5%,-60%,-12%,14µM*
Cc1ccc2sc(N3CCN(C(=O)CCS(=O)(=O)c4ccc(F)cc4)CC3)nc2c1C,-26%,2%,.,.,?
CCn1ncc(Br)c1C(=O)Nc1ccc(F)cc1F,3%,-1%,0.32µM*,6%,-3%
CCCCCOc1ccc(N2C(=O)CC(N(O)c3ccccc3)C2=O)cc1 (stereo not given),-14%,?,20µM*,12%,-17%
O=C(/C=C/c1ccco1)OCn1nnc2ccccc2c1=O,22µM*,-3%,-27%,-2%,15%
COc1ccc2oc(C(=O)N(Cc3ccco3)Cc3cccs3)c(C)c2c1,?,-19%,32µM*,-28%,1%
O=C(c1ccc([N+](=O)[O-])cc1)N1CCOC12CCN(c1ncc(C(F)(F)F)cc1Cl)CC2,0%,10%,.,3%,?
COc1ccc(OCC2c3cc(OC)c(OC)cc3CCN2C(=O)COc2ccc(Cl)cc2Cl)cc1 (stereo not given),6%,7%,.,.,-23%
Cc1ncc(-c2ccc(F)cc2)c(C2CCCN(Cc3cccc(O)c3)C2)n1 (stereo not given),.,.,.,.,-11%
CCOc1ccc2cc(S(=O)(=O)N3CCOCC3)ccc2c1,2%,-2%,0.4µM*,-5%,0%
CC(C)C1C(=O)Nc2ccc(S(=O)(=O)NCc3ccc(Cl)cc3)cc21 (stereo not given),3%,27%,.,.,?

# Assay outcomes from PubChem.
